Assay outcomes from PubChem BioAssay.
Only some compounds are listed: those with a hit (about 21% of all), similar ones and a draw of the others.
Pf growth 48h: Primary qHTS for delayed death inhibitors of the malarial parasite plastid, 48 hour incubation; Potency, µM (highest dose often 28.7 µM), for inactives: top-dose activity change, negative = inhibition, most hits filed as inhibitors; AID 504832, 2011; 310,000 tested, 5.9% active; P. falciparum luciferase growth in erythrocytes, 48 h; also: potency is read from the fitted curve at half-maximal effect; % is scaled to controls: 0 for no effect and ±100 for the full control effect
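In quantitative HTS format, infected erythrocytes bearing luciferase-reporter parasites were treated for a single generation at 37 C. Luminescence after adding detection reagent served as the growth measure.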
Shiga toxin inh: A qHTS for Small Molecule Inhibitors of Shiga Toxin; Vero cells, Shiga toxin protein synthesis inhibition reporter; inhibition, % at 38.7 µM; 290,000 tested, 9.2% active; AID 2315, 2010; in the data active = inhibition mostly above about 28%, no sharp cut-off; inactive = mostly below about 43%; also: 0% is about no effect
AMA1 RON2 block: qHTS for Inhibitors of AMA1-RON; Towards Development of Antimalarial Drug Lead: Primary Screen; Potency, µM (doses to about 58.2 µM), inactives show at the top dose activity change, negative = inhibition, actives largely listed as inhibitors; 360,000 tested, 0.2% active; AID 720542, 2013; AlphaScreen AMA1-biotinylated RON2 peptide binding;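 also: potency is read from the fitted curve at half-maximal effect; 0% = vehicle wells and -100% = peptide control; nearly all actives have a fitted effect of over 45% in size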
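AMA1 (3D7) with his tag at 25 nM final met compounds first, then biotinylated RON2 peptide at 25 nM; detection used donor plus acceptor beads, 10 µg/mL apiece, read by AlphaScreen after 30 min at room temperature.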
HCV inh: qHTS Assay for Inhibitors of Hepatitis C Virus (HCV) | Huh7.5.1 HCVcc-Cre infection, luciferase reporter, 44 h | Potency, µM (doses to about 41.8 µM), for the others: top-dose activity change, negative = inhibition, usual class: inhibitors | 340,000 tested, 3.4% active; also: potency is read from the fitted curve at half-maximal effect; % is scaled to controls: 0 for no effect and ±100 for the full control effect
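Whole-lifecycle infectious HCVcc-Cre system; cells 1,000/well, compound then virus (~0.5 moi) added 4 h after plating, 44 h culture. Luciferase read 15 sec following 15 min substrate incubation, room temp.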
Cycloheximide cs: Cycloheximide Counterscreen for Small Molecule Inhibitors of Shiga Toxin; max response, %; 300,000 tested, 12% active; cell reporter, cycloheximide protein synthesis inhibition counterscreen; AID 2314, 2010; in the data active = max response mostly above about 13%, no sharp cut-off; inactive = mostly below about 14%; also: read at 38.3 µM for the half of the compounds with a filed dose; 0% is about no effect
Pf growth 96h: Primary qHTS for delayed death inhibitors of the malarial parasite plastid, 96 hour incubation; AID 504834, 2011; 320,000 tested, 6.9% active; P. falciparum luciferase reporter growth, 96 h; Potency, µM (series often up to 28.7 µM), without a hit: at the highest dose activity change, negative = inhibition, most hits filed as inhibitors; also: potency is read from the fitted curve at half-maximal effect; % is scaled to controls: 0 for no effect and ±100 for the full control effect
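Delayed-death screen, second-generation endpoint: infected erythrocytes, 2% hematocrit, 0.05% parasitemia final; 96 hours at 37 C, 5% CO2; luciferase detection reagent; luminescence decrease equals reduced growth.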
* hit, by the source's call; ? = inconclusive; . = no result shown; [ ] = remark or other dose. Unless noted, calls follow the shape of the dose curve; as a rule, active = well fitted curve in the direction sought with a large enough effect; inconclusive = small, poorly fitted or top-dose-only effect, or another doubt; inactive = no such curve, though single readings can be large; an effect the other way counts as inactive or inconclusive.

SMILES	Pf growth 48h	Shiga toxin inh	AMA1 RON2 block	HCV inh	Cycloheximide cs	Pf growth 96h
C/C=C\C(=O)Nc1cccc(C2=NOC3(C2)C[C@H](C(N)=O)N(C(=O)Cc2ccc([N+](=O)[O-])cc2)C3)c1 (stereo partly specified)	?	-8	-2%	-5%	1	12µM*
Cc1cccc(N2CCN(C(=O)C3CCC(=O)N(Cc4ccccc4F)C3)CC2)c1C (stereo unspecified)	9.3µM*	9	0%	-13%	15*	10µM*
CCN(C(=O)COC(=O)C1CCN(S(=O)(=O)c2c(Cl)cccc2Cl)CC1)C1CCCCC1	-28%	-6	8%	-17%	1	?
Cc1cc(/C=N\NC(=O)CC(=O)NC2CCCCC2)c(C)n1-c1cccc(Cl)c1Cl	-6%	22	-3%	5%	7	8.3µM*
CCc1ccc(-c2ccc3nnc(SCC(N)=O)n3n2)cc1	25%	9	2%	5%	-1	3%
CC(C)(C)c1ccc(C(=O)N/N=C/c2cccc(Cl)c2)cc1	.	27	-3%	7.1µM*	20	13µM*
CCOC(=O)c1cccc(-c2ccc(C=O)o2)c1	8%	116*	-9%	-16%	47*	?
COc1cccc(CCc2nc3ccccc3c(=O)n2N)c1	.	.	-3%	-26%	.	.
COc1ccc(S(=O)(=O)N2CCCOC2CNC(=O)C(=O)NCCc2ccco2)cc1 (stereo unspecified)	-18%	-12	8%	15%	-1	?
O=C(NC1=NCCS1)C1Cc2ccccc2CN1C(=O)c1ccccc1 (stereo unspecified)	13%	84*	30%	-5%	28*	?
COc1ccc(Cl)cc1C(=O)NCC(c1ccco1)N(C)C (stereo unspecified)	4%	18	2%	-22%	2	-5%
CCOC(=O)c1c(C)[nH]c(C(=O)COC(=O)c2ccc([N+](=O)[O-])o2)c1C	.	.	2%	29%	.	.
O=C(c1ccc([N+](=O)[O-])cc1)N1CCC(n2nnc3cc(F)ccc32)CC1	66%	17	-4%	3%	4	-17%
Cc1ccn(C(=O)c2cc3c(C)nn(-c4ccccc4)c3s2)n1	31%	-12	9%	-4%	9	?
O=C1NC(=Nc2cccc(Cl)c2)SC1Cc1cccc(Cl)c1Cl (stereo unspecified)	-10%	-6	6%	-25%	-7	10µM*
COc1ccc(NC(=O)CSc2ccc3nnc(-c4ccccn4)n3n2)cc1	?	-19	-12%	.	10	12µM*
Cc1onc(-c2ccccc2)c1C(=O)c1c[nH]c(C(=O)NCc2ccncc2)c1	363%	24	9%	?	-1	37%
O=C1CCC(c2ccc3c(c2)CCC3)=NN1	45%	26	-2%	?	-4	21%
COc1ccc(C(C)=NNC(=O)c2cccc(S(=O)(=O)N3CCCC3)c2)cc1	.	.	38%	-2%	.	.
O=C(NCc1ccccc1)C1=C[C@@H](c2coc3ccccc3c2=O)C[C@@H](OCCCCO)O1	?	40	-6%	10%	1	?
CN1CCN(c2ncnc3c2ncn3[C@H]2CN(C)C[C@@H](CO)O2)CC1	.	.	-1%	.	.	.
CCCOP(=O)(c1ccc(N(C)C)cc1)C(Nc1ccccc1)c1ccc(C)cc1 (stereo unspecified)	?	23	?	?	0	?
CCCn1c(COc2ccccc2)nc2ccccc21	?	11	12%	3%	8.3*	?
Cc1ccc(CNc2nc(Cl)c(C#N)s2)cc1	91%	62*	-14%	-22%	28*	208%
Cc1nc(-c2ccccn2)nc(N2CCOCC2)c1Cl	?	-6	81%	-3%	7	2.3µM*
SMILES	Pf growth 48h	Shiga toxin inh	AMA1 RON2 block	HCV inh	Cycloheximide cs	Pf growth 96h
c1ccc(-c2nc(N3CCOCC3)c3ccccc3n2)nc1	7.4µM*	-5	106%	?	16	?
Cn1c(Cl)cnc1C(O)(c1ccccc1)c1ccccc1	-15%	-16	-5%	-1%	-1	9%
Cc1ccc(C(=O)NCC(C)(C)O)cc1	?	-1	-28%	13%	-1	?
Cc1ccc(N2C(=O)N(CC(=O)Nc3ccc(F)c(F)c3)C(=O)C2C)cc1 (stereo unspecified)	41%	.	0%	-26%	.	4%
N#CCC(=O)N/N=C/c1cc(-c2ccccc2)n(-c2ccc(Cl)cc2)c1-c1ccccc1	?	4	15%	?	5	-17%
CCN(CC)S(=O)(=O)c1cc(NC(=O)c2n[nH]c(=O)c3ccccc23)ccc1C	-8%	37	-1%	-19%	21*	?
COc1ccc(N2CCCC2)c(NC(=O)COc2ccccc2Cl)c1	?	-17	-22%	?	7	12%
CC1(C)OC(=O)C2=C(C[C@@H](C3CCCCC3)O[C@H]2c2ccccc2)O1	.	.	-11%	.	.	.
CCN(CC)S(=O)(=O)c1ccc(N2CCCC2)c(NC(=O)c2ccc(N3CCCC3=O)cc2)c1	13µM*	.	10%	?	.	12µM*
COc1ccc(CC(NC(C)=O)C(=O)NC2CCN(S(=O)(=O)c3ccc(NC(C)=O)cc3)CC2)cc1OC (stereo unspecified)	0%	-8	1%	1%	1	13µM*
Cc1cccc2cc(-c3nc4ccc(C(=O)O)cc4[nH]3)c(=O)oc12	105%	37*	8%	1%	25*	11%
O=C(CNC(=O)c1ccc(N2CCCC2=O)cc1)Nc1ccc(F)c(F)c1F	.	.	15%	6%	.	.
CCCCCCCCOc1c(OC)cc(/C=C/C(=O)N2CCN(c3ccc(C)c(C)c3)CC2)cc1OC	.	19	.	.	5	.
Cc1noc(C)c1S(=O)(=O)N(C)C[C@H]1Oc2ccc(NC(=O)NC3CCCCC3)cc2C(=O)N([C@H](C)CO)C[C@@H]1C	.	.	0%	-19%	.	.
NC(=O)[C@H]1CC2(CC(c3cccc(NC(=O)CC(c4ccccc4)c4ccccc4)c3)=NO2)CN1C(=O)C(c1ccccc1)c1ccccc1 (stereo partly specified)	10µM*	-4	-8%	-15%	-2	13µM*
Cc1[nH]n(-c2ccccc2)c(=O)c1N=Nc1cccc(C(=O)O)c1	96%	.	-11%	25%	42*	-8%
Cc1ccccc1-c1nsc(SCC(=O)Nc2ccc3c(c2)OCO3)n1	?	35	3%[11.6 µM]	?	33*	0%
Cc1ccccc1NC(=O)Cc1nc(COC(=O)c2cccc([N+](=O)[O-])c2)cs1	-9%	-3	5%	-8%	1	4.1µM*
CCOc1ccc(NC(=S)N2CCN(S(=O)(=O)c3ccc(OC)cc3)CC2)cc1	?	9	-13%	.	-1	?
O=C(CNC(=O)c1ccc(Cl)cc1)c1ccc(Cl)cc1	.	52*	2%	-1%	16*	31%
O=C(Nc1cccc(F)c1)c1ccc(-c2ccccc2Cl)o1	50%	105*	-9%	?	66*	?
COc1ccc(CN(C(=O)c2cccs2)C(C(=O)NC2CCCCC2)c2ccc3ncccc3c2)cc1 (stereo unspecified)	?	-3	-5%	-8%	-2	10µM*
